Assay results taken from ChEMBL document CHEMBL2218924, “A broad activity screen in support of a chemogenomic map for kinase signalling research and drug discovery” (Biochem J, 2013).

What was measured:
[1] = target: BDNF/NT-3 growth factors receptor (Homo sapiens) (UniProt Q16620); details: at 10 µM
[2] = target: T1, Tyrosine-protein kinase TXK (Homo sapiens) (UniProt P42681); details: at 1 µM
T1 sequence (whole entry): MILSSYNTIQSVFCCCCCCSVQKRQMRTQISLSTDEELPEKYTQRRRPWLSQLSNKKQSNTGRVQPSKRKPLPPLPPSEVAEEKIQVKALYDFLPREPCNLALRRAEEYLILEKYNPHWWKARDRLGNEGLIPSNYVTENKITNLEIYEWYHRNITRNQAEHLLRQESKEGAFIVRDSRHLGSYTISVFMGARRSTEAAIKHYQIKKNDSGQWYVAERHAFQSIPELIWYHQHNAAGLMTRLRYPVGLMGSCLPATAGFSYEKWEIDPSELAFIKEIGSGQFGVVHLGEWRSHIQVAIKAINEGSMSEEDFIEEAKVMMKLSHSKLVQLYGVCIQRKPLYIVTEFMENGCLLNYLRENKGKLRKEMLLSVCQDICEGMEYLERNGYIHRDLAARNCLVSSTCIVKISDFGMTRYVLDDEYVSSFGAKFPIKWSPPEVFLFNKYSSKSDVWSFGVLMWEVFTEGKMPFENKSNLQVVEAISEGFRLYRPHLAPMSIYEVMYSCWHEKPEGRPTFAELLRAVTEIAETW

[3] = target: T1, Tyrosine-protein kinase TXK (Homo sapiens); details: at 10 µM
[4] = target: T2, Serine/threonine-protein kinase ULK2 (Homo sapiens) (UniProt Q8IYT8); details: at 1 µM
T2 sequence (whole entry): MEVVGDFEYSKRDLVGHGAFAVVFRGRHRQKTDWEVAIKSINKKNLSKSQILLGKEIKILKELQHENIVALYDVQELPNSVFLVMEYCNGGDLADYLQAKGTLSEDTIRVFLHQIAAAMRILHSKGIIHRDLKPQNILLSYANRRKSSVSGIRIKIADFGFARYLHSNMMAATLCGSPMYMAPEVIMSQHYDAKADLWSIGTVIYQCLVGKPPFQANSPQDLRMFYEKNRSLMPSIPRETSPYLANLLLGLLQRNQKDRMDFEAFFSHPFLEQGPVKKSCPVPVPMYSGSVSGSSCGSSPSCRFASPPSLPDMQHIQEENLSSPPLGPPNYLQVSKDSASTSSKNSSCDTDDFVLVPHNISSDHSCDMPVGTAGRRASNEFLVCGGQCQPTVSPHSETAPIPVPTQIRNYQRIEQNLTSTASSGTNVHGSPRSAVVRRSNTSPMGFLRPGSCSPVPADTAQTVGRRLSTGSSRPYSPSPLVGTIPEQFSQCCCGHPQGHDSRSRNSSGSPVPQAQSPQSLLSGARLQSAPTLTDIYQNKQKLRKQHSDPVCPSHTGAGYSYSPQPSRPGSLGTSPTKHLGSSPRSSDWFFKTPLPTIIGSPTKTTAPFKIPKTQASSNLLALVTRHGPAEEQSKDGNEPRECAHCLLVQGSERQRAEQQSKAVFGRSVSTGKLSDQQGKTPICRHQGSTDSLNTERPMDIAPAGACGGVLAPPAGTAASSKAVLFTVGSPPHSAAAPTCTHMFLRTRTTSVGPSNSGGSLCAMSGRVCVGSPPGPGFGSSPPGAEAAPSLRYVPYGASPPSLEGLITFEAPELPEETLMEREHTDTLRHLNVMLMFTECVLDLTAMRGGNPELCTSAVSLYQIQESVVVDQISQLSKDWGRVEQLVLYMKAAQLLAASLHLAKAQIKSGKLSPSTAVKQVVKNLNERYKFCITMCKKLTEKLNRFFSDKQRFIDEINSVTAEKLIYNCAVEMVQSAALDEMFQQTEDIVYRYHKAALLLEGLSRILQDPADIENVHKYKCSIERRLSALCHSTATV

[5] = target: T2, Serine/threonine-protein kinase ULK2 (Homo sapiens); details: at 10 µM
[6] = target: T3, Serine/threonine-protein kinase ULK3 (Homo sapiens) (UniProt Q6PHR2); details: at 1 µM
T3 sequence (whole entry): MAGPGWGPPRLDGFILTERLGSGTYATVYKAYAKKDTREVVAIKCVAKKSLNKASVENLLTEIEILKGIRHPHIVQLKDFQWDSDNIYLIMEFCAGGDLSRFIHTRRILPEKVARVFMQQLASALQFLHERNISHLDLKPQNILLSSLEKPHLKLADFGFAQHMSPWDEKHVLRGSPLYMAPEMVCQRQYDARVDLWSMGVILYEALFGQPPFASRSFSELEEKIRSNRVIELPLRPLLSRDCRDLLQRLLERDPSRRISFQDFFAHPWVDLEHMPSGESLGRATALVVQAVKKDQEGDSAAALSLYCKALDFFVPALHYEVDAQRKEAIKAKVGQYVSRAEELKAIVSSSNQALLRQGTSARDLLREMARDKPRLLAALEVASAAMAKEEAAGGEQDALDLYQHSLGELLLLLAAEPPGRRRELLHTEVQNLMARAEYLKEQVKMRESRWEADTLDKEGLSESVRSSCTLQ

[7] = target: T3, Serine/threonine-protein kinase ULK3 (Homo sapiens); details: at 10 µM
[8] = target: Serine/threonine-protein kinase VRK2 (Homo sapiens) (UniProt Q86Y07); details: at 1 µM
[9] = target: Serine/threonine-protein kinase VRK2 (Homo sapiens) (UniProt Q86Y07); details: at 10 µM
[10] = target: Serine/threonine-protein kinase WNK2 (Homo sapiens) (UniProt Q9Y3S1); details: at 1 µM
[11] = target: Serine/threonine-protein kinase WNK2 (Homo sapiens) (UniProt Q9Y3S1); details: at 10 µM
[12] = target: Serine/threonine-protein kinase WNK3 (Homo sapiens) (UniProt Q9BYP7); details: at 1 µM
[13] = target: Serine/threonine-protein kinase WNK3 (Homo sapiens) (UniProt Q9BYP7); details: at 10 µM
[14] = target: Tyrosine-protein kinase Yes (Homo sapiens) (UniProt P07947); details: at 1 µM
[15] = target: Tyrosine-protein kinase Yes (Homo sapiens) (UniProt P07947); details: at 10 µM
[16] = target: T4, Tyrosine-protein kinase ZAP-70 (Homo sapiens) (UniProt P43403); details: at 1 µM
T4 sequence (whole entry): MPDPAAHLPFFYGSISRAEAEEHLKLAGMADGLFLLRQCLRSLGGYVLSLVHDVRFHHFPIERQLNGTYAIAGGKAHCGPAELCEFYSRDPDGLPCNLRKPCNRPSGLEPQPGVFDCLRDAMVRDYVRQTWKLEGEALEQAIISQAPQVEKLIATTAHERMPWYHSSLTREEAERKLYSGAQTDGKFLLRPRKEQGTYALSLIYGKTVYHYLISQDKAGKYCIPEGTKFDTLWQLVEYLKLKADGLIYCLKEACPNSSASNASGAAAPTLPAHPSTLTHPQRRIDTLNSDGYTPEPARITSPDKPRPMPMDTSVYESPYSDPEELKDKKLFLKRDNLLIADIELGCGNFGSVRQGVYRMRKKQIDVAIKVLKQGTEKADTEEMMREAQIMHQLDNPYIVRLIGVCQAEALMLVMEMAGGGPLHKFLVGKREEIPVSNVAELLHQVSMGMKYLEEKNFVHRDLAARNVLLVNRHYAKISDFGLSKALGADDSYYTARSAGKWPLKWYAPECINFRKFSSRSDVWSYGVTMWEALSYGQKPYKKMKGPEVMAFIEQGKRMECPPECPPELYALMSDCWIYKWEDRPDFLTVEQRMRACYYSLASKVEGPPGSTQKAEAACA

[17] = target: Death-associated protein kinase 3 (Homo sapiens) (UniProt O43293); details: at 1 µM
[18] = target: Death-associated protein kinase 3 (Homo sapiens) (UniProt O43293); details: at 10 µM
[19] = target: RAF proto-oncogene serine/threonine-protein kinase (Homo sapiens) (UniProt P04049); details: at 1 µM
[20] = target: RAF proto-oncogene serine/threonine-protein kinase (Homo sapiens) (UniProt P04049); details: at 10 µM

Chain of Serine/threonine-protein kinase WNK2 (Homo sapiens) (Q9Y3S1 whole entry): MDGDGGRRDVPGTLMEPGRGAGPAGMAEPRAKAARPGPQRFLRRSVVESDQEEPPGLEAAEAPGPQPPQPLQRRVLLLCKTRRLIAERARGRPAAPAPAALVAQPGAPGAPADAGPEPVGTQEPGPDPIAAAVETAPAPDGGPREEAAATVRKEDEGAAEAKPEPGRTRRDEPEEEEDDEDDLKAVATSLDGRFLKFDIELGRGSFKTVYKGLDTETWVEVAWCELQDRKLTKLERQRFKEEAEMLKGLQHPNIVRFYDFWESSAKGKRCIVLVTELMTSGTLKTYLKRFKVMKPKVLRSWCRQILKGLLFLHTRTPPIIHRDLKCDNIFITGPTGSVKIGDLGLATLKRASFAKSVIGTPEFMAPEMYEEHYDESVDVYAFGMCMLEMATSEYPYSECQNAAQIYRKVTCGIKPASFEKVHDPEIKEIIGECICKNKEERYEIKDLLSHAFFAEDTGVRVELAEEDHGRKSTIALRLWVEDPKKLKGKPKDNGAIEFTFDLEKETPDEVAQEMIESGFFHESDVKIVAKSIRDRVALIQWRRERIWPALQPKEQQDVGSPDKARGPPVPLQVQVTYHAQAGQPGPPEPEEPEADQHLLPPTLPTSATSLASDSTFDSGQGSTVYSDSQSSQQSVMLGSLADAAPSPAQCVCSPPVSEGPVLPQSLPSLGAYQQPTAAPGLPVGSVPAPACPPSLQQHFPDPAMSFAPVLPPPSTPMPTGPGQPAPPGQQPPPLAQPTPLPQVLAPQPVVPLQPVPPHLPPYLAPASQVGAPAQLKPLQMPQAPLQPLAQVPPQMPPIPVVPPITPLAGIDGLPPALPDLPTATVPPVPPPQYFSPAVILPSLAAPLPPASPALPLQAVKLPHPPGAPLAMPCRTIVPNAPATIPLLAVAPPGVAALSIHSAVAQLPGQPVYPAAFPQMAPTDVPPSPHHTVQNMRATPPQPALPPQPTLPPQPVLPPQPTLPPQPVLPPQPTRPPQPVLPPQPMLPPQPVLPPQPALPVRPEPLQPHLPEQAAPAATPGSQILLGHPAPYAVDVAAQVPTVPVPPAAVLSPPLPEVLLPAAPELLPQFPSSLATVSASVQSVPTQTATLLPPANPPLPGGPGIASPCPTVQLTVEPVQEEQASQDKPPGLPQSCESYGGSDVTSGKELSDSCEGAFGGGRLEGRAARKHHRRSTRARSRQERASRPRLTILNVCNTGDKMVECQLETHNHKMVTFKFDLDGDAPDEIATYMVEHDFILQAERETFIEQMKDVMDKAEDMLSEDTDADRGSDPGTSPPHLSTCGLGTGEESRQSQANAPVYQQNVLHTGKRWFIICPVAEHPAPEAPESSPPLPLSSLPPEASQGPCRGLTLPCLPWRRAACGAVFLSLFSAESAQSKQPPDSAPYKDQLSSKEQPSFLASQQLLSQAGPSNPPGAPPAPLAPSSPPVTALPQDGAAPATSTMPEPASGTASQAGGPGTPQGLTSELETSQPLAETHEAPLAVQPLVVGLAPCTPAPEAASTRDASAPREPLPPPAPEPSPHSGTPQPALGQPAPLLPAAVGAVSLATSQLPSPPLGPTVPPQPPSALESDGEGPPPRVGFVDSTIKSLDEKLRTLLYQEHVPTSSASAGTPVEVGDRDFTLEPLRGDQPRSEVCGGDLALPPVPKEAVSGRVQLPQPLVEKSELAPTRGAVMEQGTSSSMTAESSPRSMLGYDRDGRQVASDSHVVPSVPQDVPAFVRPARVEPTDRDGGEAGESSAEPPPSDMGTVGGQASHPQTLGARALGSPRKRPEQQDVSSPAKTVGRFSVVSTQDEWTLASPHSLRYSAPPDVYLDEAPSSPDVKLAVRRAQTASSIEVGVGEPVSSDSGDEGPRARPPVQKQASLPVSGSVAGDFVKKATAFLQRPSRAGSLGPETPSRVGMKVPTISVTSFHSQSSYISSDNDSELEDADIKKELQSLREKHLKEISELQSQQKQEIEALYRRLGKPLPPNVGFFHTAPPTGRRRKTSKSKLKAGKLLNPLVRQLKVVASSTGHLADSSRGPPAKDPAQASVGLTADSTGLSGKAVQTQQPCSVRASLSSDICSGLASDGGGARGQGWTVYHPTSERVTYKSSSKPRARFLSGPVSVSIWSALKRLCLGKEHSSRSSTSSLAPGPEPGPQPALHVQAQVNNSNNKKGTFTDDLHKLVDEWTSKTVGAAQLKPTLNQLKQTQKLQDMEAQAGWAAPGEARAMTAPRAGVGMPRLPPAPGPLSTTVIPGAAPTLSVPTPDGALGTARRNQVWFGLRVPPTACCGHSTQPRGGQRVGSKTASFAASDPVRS
Chain of Death-associated protein kinase 3 (Homo sapiens) (O43293 whole entry, looked up): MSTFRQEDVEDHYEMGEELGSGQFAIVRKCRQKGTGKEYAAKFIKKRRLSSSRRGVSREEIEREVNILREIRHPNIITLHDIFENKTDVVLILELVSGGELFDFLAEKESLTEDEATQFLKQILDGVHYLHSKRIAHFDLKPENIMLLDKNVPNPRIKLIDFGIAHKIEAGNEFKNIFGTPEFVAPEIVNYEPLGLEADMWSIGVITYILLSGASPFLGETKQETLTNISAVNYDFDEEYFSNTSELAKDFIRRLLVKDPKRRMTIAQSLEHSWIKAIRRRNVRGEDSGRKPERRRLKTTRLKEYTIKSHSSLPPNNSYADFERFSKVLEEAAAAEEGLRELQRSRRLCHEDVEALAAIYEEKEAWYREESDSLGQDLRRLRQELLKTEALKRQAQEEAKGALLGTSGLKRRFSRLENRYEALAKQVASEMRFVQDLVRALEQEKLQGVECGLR
Chain of BDNF/NT-3 growth factors receptor (Homo sapiens) (Q16620 32-822 limits assumed): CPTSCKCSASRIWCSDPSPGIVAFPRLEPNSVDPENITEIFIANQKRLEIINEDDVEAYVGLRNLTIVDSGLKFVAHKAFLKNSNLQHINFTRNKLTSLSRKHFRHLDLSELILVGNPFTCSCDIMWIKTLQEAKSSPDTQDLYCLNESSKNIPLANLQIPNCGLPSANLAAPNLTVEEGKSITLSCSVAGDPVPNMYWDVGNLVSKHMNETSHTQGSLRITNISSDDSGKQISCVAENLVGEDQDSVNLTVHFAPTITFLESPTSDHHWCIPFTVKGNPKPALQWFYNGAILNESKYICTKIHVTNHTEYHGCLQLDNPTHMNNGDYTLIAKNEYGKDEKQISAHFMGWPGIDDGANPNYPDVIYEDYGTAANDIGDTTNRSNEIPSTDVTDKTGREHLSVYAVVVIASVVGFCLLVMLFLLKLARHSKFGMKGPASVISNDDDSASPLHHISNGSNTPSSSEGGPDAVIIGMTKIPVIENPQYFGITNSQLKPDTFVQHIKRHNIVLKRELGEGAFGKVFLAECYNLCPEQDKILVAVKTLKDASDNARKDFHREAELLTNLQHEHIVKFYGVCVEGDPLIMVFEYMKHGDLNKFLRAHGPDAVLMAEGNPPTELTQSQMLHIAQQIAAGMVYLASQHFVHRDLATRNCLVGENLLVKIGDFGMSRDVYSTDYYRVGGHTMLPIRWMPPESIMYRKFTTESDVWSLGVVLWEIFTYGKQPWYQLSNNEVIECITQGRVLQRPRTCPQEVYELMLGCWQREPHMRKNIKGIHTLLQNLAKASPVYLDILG
Chain of Serine/threonine-protein kinase VRK2 (Homo sapiens) (Q86Y07 whole entry): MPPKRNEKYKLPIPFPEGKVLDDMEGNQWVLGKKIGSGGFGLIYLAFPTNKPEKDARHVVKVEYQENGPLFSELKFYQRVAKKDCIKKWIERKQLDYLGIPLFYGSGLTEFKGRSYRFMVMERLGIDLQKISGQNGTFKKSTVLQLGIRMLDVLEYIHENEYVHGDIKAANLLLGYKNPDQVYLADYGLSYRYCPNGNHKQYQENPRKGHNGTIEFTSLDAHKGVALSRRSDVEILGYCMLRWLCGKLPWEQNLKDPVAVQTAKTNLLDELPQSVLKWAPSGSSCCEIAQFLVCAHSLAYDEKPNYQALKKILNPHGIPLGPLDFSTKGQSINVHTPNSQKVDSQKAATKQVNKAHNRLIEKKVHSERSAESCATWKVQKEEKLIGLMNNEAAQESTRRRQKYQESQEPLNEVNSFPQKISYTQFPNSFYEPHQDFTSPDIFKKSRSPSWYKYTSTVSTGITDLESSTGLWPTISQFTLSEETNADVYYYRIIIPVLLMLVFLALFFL
Chain of Tyrosine-protein kinase Yes (Homo sapiens) (P07947 2-543 limits assumed): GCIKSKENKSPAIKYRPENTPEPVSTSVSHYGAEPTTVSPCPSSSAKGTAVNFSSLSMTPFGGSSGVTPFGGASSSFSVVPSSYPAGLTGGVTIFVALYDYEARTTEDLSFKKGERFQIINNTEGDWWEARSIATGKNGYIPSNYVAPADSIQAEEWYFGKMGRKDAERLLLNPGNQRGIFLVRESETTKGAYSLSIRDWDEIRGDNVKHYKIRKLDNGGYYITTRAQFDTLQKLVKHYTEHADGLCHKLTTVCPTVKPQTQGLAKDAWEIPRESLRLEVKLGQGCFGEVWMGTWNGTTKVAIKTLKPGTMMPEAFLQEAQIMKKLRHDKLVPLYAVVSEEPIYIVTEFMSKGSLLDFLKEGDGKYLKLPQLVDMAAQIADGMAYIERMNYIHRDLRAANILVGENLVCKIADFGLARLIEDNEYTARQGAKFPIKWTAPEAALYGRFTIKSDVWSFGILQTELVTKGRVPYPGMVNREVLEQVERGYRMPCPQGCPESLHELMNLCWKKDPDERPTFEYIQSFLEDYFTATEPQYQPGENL

O=Nc1c(-c2c(O)[nH]c3ccccc23)[nH]c2ccccc12
residual activity [1]: 0% | residual activity [2]: 45% | residual activity [3]: 11% | residual activity [4]: 93% | residual activity [5]: 59% | residual activity [6]: 55% | residual activity [7]: 12% | residual activity [8]: 71% (inactive) | residual activity [9]: 28% | residual activity [10]: 90% (inactive) | residual activity [11]: 55% | residual activity [12]: 89% (inactive) | residual activity [13]: 60% | residual activity [14]: 17% | residual activity [15]: 0% | residual activity [16]: 79% | residual activity [17]: 81% | residual activity [18]: 37% | residual activity [19]: 89% | residual activity [20]: 66%

O=C1NC(=O)/C(=C\c2ccc3nccnc3c2)S1
residual activity [1]: 94% | residual activity [2]: 100% | residual activity [3]: 93% | residual activity [4]: 104% | residual activity [5]: 82% | residual activity [6]: 99% | residual activity [7]: 63% | residual activity [8]: 93% (inactive) | residual activity [9]: 92% | residual activity [10]: 82% (inactive) | residual activity [11]: 65% | residual activity [12]: 83% (inactive) | residual activity [13]: 79% | residual activity [14]: 119% | residual activity [15]: 102% | residual activity [16]: 109% | residual activity [17]: 71% | residual activity [18]: 21% | residual activity [19]: 73% | residual activity [20]: 44%

CC(C)n1cnc2c(NCc3ccccc3)nc(NCCCO)nc21
residual activity [1]: 98% | residual activity [2]: 75% | residual activity [3]: 74% | residual activity [4]: 106% | residual activity [5]: 101% | residual activity [6]: 95% | residual activity [7]: 90% | residual activity [8]: 95% (inactive) | residual activity [9]: 69% | residual activity [10]: 98% (inactive) | residual activity [11]: 89% | residual activity [12]: 105% (inactive) | residual activity [13]: 92% | residual activity [14]: 108% | residual activity [15]: 88% | residual activity [16]: 114% | residual activity [17]: 87% | residual activity [18]: 97% | residual activity [19]: 85% | residual activity [20]: 78%

CCC(=O)Nc1ccc2ncnc(Nc3cccc(Br)c3)c2c1
residual activity [1]: 119% | residual activity [2]: 108% | residual activity [3]: 78% | residual activity [4]: 106% | residual activity [5]: 100% | residual activity [6]: 107% | residual activity [7]: 89% | residual activity [8]: 106% (inactive) | residual activity [9]: 86% | residual activity [10]: 99% (inactive) | residual activity [11]: 80% | residual activity [12]: 95% (inactive) | residual activity [13]: 80% | residual activity [14]: 85% | residual activity [15]: 50% | residual activity [16]: 86% | residual activity [17]: 75% | residual activity [18]: 100% | residual activity [19]: 77% | residual activity [20]: 90%

O=C1Nc2ccccc2/C1=C1/Nc2ccccc2/C1=N\OCCC(O)CO (stereo not drawn)
residual activity [1]: 0% | residual activity [2]: 31% | residual activity [3]: 3% | residual activity [4]: 98% | residual activity [5]: 74% | residual activity [6]: 27% | residual activity [7]: 5% | residual activity [8]: 69% (inactive) | residual activity [9]: 26% | residual activity [10]: 71% (inactive) | residual activity [11]: 40% | residual activity [12]: 76% (inactive) | residual activity [13]: 50% | residual activity [14]: 8% | residual activity [15]: 2% | residual activity [16]: 97% | residual activity [17]: 63% | residual activity [18]: 54% | residual activity [19]: 54% | residual activity [20]: 60%

CCN(CC)C(=O)c1ccc(Nc2nc(OCC3CCCCC3)c3nc[nH]c3n2)cc1
residual activity [1]: 2% | residual activity [2]: 49% | residual activity [3]: 5% | residual activity [4]: 80% | residual activity [5]: 35% | residual activity [6]: 36% | residual activity [7]: 8% | residual activity [10]: 96% (inactive) | residual activity [11]: 48% | residual activity [14]: 13% | residual activity [15]: 1% | residual activity [18]: 65% | residual activity [19]: 62% | residual activity [20]: 21%

O=[N+]([O-])c1ccc(-c2nc(-c3ccc(F)cc3)c(-c3ccncc3)[nH]2)cc1
residual activity [1]: 107% | residual activity [2]: 61% | residual activity [3]: 66% | residual activity [4]: 112% | residual activity [5]: 106% | residual activity [6]: 103% | residual activity [7]: 103% | residual activity [9]: 93% | residual activity [10]: 102% (inactive) | residual activity [11]: 95% | residual activity [12]: 92% (inactive) | residual activity [13]: 98% | residual activity [14]: 103% | residual activity [15]: 102% | residual activity [16]: 122% | residual activity [17]: 92% | residual activity [18]: 102% | residual activity [19]: 20% | residual activity [20]: 13%
